# PubChem BioAssay (EPA / NIEHS)
# Records with an inconclusive call do not appear. Active and inactive are the calls of the source. The calls were made as follows, unless noted: active = hit-call score of the fitted dose curve at least 0.9, where 1 is the maximum; inconclusive = response in the unintended direction; inactive = score below 0.9.
# Legend:
# [1] = molecular target: rat Glycine Receptor, Strychnine-sensitive (GlyRStrySens), Glra1 (gene 25674) (UniProt P07727); assay: NVS_LGIC_rGlyRStrySens: NovaScreen (NVS) Ligand-Gated Ion Channel Assay for rat Glycine Receptor, Strychnine-sensitive (GlyRStrySens) (AID 2283341)
# Procedure, shortened: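 Radioligand displacement on rat spinal cord membranes, 1 hr, filter scintillation read-out. Single-concentration duplicate screen at 25 uM; chemicals meeting threshold (e.g., 30% inhibition) rerun in concentration-response up to 50 uM. Loss of binding fitted versus DMSO.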
# [2] = molecular target: rat Peripheral-type Benzodiazepine Receptor (PBR), Tspo (gene 24230) (UniProt P16257); assay: NVS_MP_rPBR: NovaScreen (NVS) Membrane Protein Assay for rat Peripheral-type Benzodiazepine Receptor (PBR) (AID 2283335)
# Procedure, shortened: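 Rat kidney membranes; radioligand binding with displacement, filter-based scintillation counting, 1 h incubation. Primary screen in duplicate at 25 uM, actives followed in concentration series; loss of binding vs DMSO.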
# [3] = molecular target: bovine Gamma-Aminobutyric Acid Type A Receptor Agonist (GABAR Agonist), GABRA1 (gene 780973) (UniProt P08219); assay: NVS_LGIC_bGABAR_Agonist: NovaScreen (NVS) Ligand-Gated Ion Channel Assay for bovine Gamma-Aminobutyric Acid Type A Receptor Agonist (GABAR Agonist) (AID 2283338)
# Procedure, shortened: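 Radioligand binding to bovine cerebellar membranes in agonist format, read by filter-based scintillation counting after 1 h. Primary screen in duplicate at 25 uM, with actives followed in concentration series. Gain of signal versus DMSO.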
# [4] = molecular target: Estrogen receptor (Homo sapiens) (UniProt P03372); assay: OT_ER_ERaERa_1440: Odyssey Thera (OT) 24-hour HEK293T Protein-Complementation Assay for Estrogen Receptor-alpha/-alpha Homodimer (AID 2283349);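 also: hits raise fluorescence above DMSO for agonists and antagonists alike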
# Procedure, shortened: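 Readout is the rise in mean fluorescence from reporter fragment complementation when ERα LBD (aa 310-547) units dimerize in HEK293T cells. Measured 24 h after dosing and analysed as increase over DMSO control.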
# [5] = molecular target: Estrogen receptor (Homo sapiens) (UniProt P03372); assay: OT_ER_ERaERa_0480: Odyssey Thera (OT) 8-hour HEK293T Protein-Complementation Assay for Estrogen Receptor-alpha/-alpha Homodimer (AID 2283351);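 also: rise in fluorescence from reassembled reporter fragments on ERα LBD homodimer in nucleus or whole cell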
# Procedure, shortened: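 HEK293T, stable ERα LBD (aa 310-547) PCA homodimer; 8 h compound exposure; fluorescence intensity, laser scanning cytometer; positive fitting direction, DMSO baseline.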
# [6] = molecular target: Voltage-gated inwardly rectifying potassium channel KCNH2 (Homo sapiens) (UniProt Q12809); assay: NVS_IC_hKhERGCh: NovaScreen (NVS) Ion Channel Assay for human Potassium Channel ERG (KhERGCh) (AID 2283333)
# Procedure, shortened: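 Cell-free radioligand competition binding on hERG protein extracted from CHO cells, read by filter-based scintillation counting 0.75 h after dosing. Primary screen at 25 uM in duplicate, actives followed in concentration series. Signal loss fitted versus DMSO.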
# [7] = system: NCBI gene 100848466; assay: NVS_NR_bPR: NovaScreen (NVS) Nuclear Receptor Binding Assay for bovine Progextron Receptor (PR) (AID 2283343)
# Procedure, shortened: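 Bovine uterine membrane preparation, cell-free; radioligand competitive displacement measured by scintillation counting 18 hours after dosing. Loss of signal versus DMSO baseline indicates binding; primary HTS single concentration 25 uM in duplicate, actives followed in concentration series.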
# [8] = molecular target: bovine Estrogen Receptor (ER), ESR1 (gene 407238) (UniProt P49884); assay: NVS_NR_bER: NovaScreen (NVS) Nuclear Receptor Binding Assay for bovine Estrogen Receptor (ER) (AID 2283345);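 also: actives lower the bound radioligand count which means they displace the ER ligand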
# Procedure, shortened: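 Displacement of a radioligand from estrogen receptor in bovine uterine membrane preparations; scintillation signal taken at 18 hours, DMSO as baseline. Single-concentration duplicates (25 uM) preceded concentration-response follow-up of actives.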
# [9] = molecular target: Estrogen receptor (Homo sapiens) + Estrogen receptor beta (Homo sapiens) (UniProt P03372+Q92731); assay: OT_ER_ERaERb_0480: Odyssey Thera (OT) 8-hour HEK293T Protein-Complementation Assay for Estrogen Receptor-alpha/-beta Heterodimer (AID 2283352)
# Procedure, shortened: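 HEK293T cells expressing ER-alpha/ER-beta LBD fusions to complementary reporter fragments were dosed with compound for 8 hours. Heterodimer formation was read as increased nuclear (agonist) or nuclear plus cytoplasmic (antagonist) mean fluorescence intensity versus DMSO vehicle.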
# [10] = molecular target: Small conductance calcium-activated potassium channel protein 1 (Rattus norvegicus) (UniProt P70606); assay: NVS_IC_rKCaCh: NovaScreen (NVS) Ion Channel Assay for rat Potassium Channel, Ca2+ Act., VI (KCaCh) (AID 2283336)
# Procedure, shortened: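 Radioligand binding to rat forebrain membranes, cell-free, read 1 hour after dosing by filter-based scintillation counting. Compounds first run in duplicate at 25 uM, actives then in concentration series; loss of signal vs DMSO indicates displacement.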
# [11] = NVS_IC_rCaBTZCHL: NovaScreen (NVS) Ion Channel Assay for Calcium Channel, Type L, Benzothiazepine Site (CaBTZCHL) (AID 2283337)
# Procedure, shortened: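 Scintillation counting of filter-bound radioligand gave the read-out, with reduced binding versus DMSO scored as activity. Membranes came from rat cortex and were read 1.5 h after compound addition. Chemicals were screened first in duplicate at 25 uM.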
# [12] = system: guinea pig Histamine Receptor (H2), gene 100729734; assay: NVS_GPCR_gH2: NovaScreen (NVS) G Protein-Coupled Receptor Assay for guinea pig Histamine Receptor (H2) (AID 2283342)
# Procedure, shortened: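 Radioligand displacement on guinea pig striatal membranes, 1 h after dosing, filter-based scintillation counting; loss of signal versus DMSO. Single-point screen at 25 uM in duplicate, then concentration-response up to 50 uM.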
# [13] = molecular target: rat Gamma-Aminobutyric Acid Type A Receptor BDZ, alpha 6 site (GABARa6), Gabra6 (gene 29708) (UniProt P30191); assay: NVS_LGIC_rGABARa6: NovaScreen (NVS) Ligand-Gated Ion Channel Assay for rat Gamma-Aminobutyric Acid Type A Receptor BDZ, alpha 6 site (GABARa6) (AID 2283339)
# Procedure, shortened: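 Rat cerebellar membranes; radioligand binding, filtration and scintillation counting, read 1 h after dosing. Single-concentration duplicate screen at 25 uM, then concentration-response up to 50 uM for actives; loss of signal fitted versus DMSO baseline.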
# [14] = molecular target: chimpanzee Androgen Receptor (AR), AR (gene 747460) (UniProt O97775); assay: NVS_NR_cAR: NovaScreen (NVS) Nuclear Receptor Binding Assay for chimpanzee Androgen Receptor (AR) (AID 2283346);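 also: radioligand displacement from AR measured by scintillation counting in a cell-free assay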
# Procedure, shortened: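 Cell-free radioligand displacement using receptor protein extracted from Sf9/Sf21 cells; bound radioligand measured by scintillation counting 72 hours after chemical dosing. Loss of signal versus DMSO baseline indicates binding; primary screen single-concentration in duplicate at 25 uM, actives followed in concentration series.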
# [15] = molecular target: Estrogen receptor (Homo sapiens) (UniProt P03372); assay: NVS_NR_hER: NovaScreen (NVS) Nuclear Receptor Binding Assay for human Estrogen Receptor (ER) (AID 2283348)
# Procedure, shortened: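 Cell-free radioligand binding with protein extracted from MCF7 cells; scintillation counting 18 hours after dosing. Loss of signal versus DMSO baseline read as displacement; primary single-concentration screen at 25 uM in duplicate, actives retested in concentration series.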
# [16] = molecular target: Bile acid receptor (Homo sapiens) (UniProt Q96RI1); assay: NVS_NR_hFXR_Antagonist: NovaScreen (NVS) Nuclear Receptor Binding Assay for human Farnesoid X Receptor Antagonism (FXR) (AID 2283350)
# Procedure, shortened: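 Cell-free TR-FRET ligand-binding read-out on human FXR (NR1H4) in antagonist mode, measured 1 h after dosing. Primary screen in duplicate at 25 uM, actives retested in concentration series; signal loss scored versus DMSO.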
# [17] = molecular target: Glutamate receptor ionotropic, kainate 1 (Rattus norvegicus) (UniProt P22756); assay: NVS_IC_rKAR: NovaScreen (NVS) Ion Channel Assay for rat Kainic Acid Receptors (KAR) (AID 2283334; active = hit-call score of the fitted dose curve at least 0.9, where 1 is the maximum; inactive = score below 0.9)
# Procedure, shortened: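 Radioligand displacement binding using rat forebrain membranes, 1 h incubation, filter-based scintillation counting. Screened in duplicate at 25 uM, with actives retested in concentration-response up to 50 uM; fitted against DMSO.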
# [18] = molecular target: human Androgen Receptor (AR), AR (gene 367) (UniProt P10275); assay: NVS_NR_hAR: NovaScreen (NVS) Nuclear Receptor Binding Assay for human Androgen Receptor (AR) (AID 2283332)
# Procedure, shortened: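 Actives from a duplicate 25 uM single-point screen went on to concentration series. Read-out after 20 h was scintillation counting of displaced radioligand in LnCAP extract, with DMSO as baseline.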
# [19] = molecular target: Androgen Receptor/SRC-1 Co-activator, AR (gene 367) (UniProt P10275); assay: OT_AR_ARSRC1_0960: Odyssey Thera (OT) 16-hour HEK293T Protein-Complementation Assay for Androgen Receptor/SRC-1 Co-activator (AID 2283353);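 also: actives raise the signal above DMSO so potency reflects increased AR and SRC-1 complex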
# Procedure, shortened: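 Split-Venus PCA, AR/SRC-1 fusions, stable HEK293T; 16 h compound exposure; imaged at 488 and 635 nm; N/C ratio (488 nm channel), min 400 cells/image; positive-direction fit, DMSO baseline.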
# Sequence of Androgen Receptor/SRC-1 Co-activator, AR (gene 367) (P10275 whole entry, looked up, the tested form may be a part): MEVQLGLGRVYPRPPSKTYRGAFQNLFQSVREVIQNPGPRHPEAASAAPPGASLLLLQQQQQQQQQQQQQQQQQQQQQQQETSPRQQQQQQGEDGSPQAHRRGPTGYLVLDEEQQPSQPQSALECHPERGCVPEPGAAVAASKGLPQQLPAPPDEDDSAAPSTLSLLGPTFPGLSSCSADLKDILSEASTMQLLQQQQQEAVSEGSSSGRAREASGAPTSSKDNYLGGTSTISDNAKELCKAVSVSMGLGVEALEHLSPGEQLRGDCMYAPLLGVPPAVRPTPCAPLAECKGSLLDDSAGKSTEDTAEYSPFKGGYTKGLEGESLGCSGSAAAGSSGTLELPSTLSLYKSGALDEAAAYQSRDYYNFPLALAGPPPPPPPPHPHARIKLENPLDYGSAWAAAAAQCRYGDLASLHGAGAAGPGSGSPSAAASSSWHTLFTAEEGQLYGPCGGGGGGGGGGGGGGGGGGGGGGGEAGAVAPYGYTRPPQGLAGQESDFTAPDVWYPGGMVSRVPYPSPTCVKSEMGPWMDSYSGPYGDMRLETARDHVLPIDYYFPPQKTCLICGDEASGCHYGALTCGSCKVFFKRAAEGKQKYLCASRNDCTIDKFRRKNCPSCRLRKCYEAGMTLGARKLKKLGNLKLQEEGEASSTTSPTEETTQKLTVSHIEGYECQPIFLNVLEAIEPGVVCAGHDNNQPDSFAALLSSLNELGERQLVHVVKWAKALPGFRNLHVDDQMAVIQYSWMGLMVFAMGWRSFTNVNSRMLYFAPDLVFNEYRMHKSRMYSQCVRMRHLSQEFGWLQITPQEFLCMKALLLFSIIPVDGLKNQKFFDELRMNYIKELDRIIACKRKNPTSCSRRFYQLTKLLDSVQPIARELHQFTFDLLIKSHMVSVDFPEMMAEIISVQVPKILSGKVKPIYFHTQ
# Sequence of Estrogen receptor (Homo sapiens) + Estrogen receptor beta (Homo sapiens) (P03372 whole entry, looked up, the tested form may be a part): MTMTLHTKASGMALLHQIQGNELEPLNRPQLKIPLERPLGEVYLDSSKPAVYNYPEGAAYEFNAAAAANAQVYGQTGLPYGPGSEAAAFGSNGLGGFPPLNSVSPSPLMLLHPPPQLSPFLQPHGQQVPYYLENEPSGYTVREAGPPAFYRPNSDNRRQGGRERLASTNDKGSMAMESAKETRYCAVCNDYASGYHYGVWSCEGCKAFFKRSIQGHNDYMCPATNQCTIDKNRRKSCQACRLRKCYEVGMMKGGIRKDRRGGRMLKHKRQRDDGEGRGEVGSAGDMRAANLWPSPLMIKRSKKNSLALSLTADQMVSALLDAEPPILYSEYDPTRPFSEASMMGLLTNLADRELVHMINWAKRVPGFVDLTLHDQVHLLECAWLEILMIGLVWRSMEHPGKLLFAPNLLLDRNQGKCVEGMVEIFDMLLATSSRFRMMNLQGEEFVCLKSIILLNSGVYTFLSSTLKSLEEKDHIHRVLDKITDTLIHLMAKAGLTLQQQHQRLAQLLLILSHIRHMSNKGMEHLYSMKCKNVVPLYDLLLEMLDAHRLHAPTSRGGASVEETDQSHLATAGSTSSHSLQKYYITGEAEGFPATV
# Sequence of Estrogen receptor (Homo sapiens) + Estrogen receptor beta (Homo sapiens) (Q92731 whole entry, looked up, the tested form may be a part): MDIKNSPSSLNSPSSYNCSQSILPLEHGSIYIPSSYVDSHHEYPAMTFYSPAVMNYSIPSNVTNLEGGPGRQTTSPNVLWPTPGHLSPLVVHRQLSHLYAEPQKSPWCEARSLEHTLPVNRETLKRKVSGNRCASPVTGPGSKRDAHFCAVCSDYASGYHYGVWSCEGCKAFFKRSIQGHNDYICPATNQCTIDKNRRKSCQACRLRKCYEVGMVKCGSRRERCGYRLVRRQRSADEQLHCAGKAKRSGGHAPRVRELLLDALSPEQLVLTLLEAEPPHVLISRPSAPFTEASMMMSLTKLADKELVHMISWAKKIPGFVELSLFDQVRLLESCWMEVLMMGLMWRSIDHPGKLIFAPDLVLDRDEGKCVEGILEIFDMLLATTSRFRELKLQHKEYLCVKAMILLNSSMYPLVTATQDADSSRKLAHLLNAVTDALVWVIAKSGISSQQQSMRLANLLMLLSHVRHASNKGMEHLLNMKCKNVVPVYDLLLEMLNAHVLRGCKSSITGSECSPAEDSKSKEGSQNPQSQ
# Sequence of Estrogen receptor (Homo sapiens) (P03372 whole entry, looked up, the tested form may be a part): as the sequence (P03372 whole entry, looked up, the tested form may be a part) above
# Sequence of chimpanzee Androgen Receptor (AR), AR (gene 747460) (O97775 whole entry, looked up): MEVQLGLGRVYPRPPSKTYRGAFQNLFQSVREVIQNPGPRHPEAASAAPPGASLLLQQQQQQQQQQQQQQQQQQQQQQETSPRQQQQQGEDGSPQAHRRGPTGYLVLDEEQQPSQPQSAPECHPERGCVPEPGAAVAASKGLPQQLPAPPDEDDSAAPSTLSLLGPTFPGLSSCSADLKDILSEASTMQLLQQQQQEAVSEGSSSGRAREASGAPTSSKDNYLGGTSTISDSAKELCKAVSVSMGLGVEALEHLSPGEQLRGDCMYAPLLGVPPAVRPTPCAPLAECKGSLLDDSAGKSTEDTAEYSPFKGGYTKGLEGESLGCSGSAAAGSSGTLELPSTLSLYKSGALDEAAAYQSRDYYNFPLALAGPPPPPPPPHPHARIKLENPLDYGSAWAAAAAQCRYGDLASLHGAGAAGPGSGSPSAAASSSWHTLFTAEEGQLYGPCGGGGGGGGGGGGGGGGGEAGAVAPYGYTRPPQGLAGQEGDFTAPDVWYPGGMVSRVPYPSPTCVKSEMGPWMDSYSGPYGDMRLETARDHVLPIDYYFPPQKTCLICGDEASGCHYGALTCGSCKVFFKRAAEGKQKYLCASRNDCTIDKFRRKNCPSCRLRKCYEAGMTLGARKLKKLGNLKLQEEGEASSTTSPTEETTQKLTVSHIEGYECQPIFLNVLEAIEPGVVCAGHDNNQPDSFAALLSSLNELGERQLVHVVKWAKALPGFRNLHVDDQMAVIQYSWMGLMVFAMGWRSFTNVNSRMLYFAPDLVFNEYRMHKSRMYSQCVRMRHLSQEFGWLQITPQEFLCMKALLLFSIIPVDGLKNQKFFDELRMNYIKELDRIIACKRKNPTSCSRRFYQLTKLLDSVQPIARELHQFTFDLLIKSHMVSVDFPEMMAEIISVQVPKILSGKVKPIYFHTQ
# Sequence of bovine Estrogen Receptor (ER), ESR1 (gene 407238) (P49884 whole entry, looked up): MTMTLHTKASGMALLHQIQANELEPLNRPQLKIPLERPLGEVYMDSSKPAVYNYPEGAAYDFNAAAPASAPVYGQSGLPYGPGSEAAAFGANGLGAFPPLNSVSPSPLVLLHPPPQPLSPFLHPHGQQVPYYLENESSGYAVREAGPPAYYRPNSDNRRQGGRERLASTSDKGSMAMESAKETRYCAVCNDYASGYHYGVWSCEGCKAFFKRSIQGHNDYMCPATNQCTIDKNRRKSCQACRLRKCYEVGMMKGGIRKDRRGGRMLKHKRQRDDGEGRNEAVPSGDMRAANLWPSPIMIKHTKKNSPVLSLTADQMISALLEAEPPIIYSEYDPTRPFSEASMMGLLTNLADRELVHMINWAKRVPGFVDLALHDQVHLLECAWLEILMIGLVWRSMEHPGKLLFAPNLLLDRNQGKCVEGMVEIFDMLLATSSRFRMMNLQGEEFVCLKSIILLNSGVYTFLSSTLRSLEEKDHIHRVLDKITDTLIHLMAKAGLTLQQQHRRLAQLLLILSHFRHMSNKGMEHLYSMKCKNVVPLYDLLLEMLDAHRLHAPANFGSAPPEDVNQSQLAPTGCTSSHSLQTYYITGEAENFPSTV
# Sequence of bovine Gamma-Aminobutyric Acid Type A Receptor Agonist (GABAR Agonist), GABRA1 (gene 780973) (P08219 whole entry, looked up): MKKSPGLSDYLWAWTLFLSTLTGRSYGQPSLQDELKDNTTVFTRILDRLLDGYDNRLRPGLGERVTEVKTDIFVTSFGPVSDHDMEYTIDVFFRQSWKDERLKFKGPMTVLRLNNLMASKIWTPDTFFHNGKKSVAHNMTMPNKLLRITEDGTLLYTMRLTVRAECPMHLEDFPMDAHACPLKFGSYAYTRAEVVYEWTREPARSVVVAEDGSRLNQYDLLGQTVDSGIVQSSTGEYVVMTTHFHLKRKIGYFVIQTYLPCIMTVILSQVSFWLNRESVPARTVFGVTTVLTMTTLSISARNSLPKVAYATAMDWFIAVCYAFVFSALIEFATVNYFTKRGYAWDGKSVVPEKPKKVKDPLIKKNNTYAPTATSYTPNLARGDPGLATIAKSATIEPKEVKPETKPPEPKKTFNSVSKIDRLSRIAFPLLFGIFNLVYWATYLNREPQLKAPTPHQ
# Sequence of rat Peripheral-type Benzodiazepine Receptor (PBR), Tspo (gene 24230) (P16257 whole entry, looked up): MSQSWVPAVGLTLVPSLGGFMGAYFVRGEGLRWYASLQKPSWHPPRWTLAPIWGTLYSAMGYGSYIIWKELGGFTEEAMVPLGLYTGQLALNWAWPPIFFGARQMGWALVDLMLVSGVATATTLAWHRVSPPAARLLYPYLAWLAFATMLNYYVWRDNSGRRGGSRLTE
smiles,measurement,setting,value
Nc1ccc(Cc2ccc(N)cc2)cc1,outcome,[1],inactive
CCCCOC(=O)c1ccccc1C(=O)OCc1ccccc1,outcome,[2],inactive
same,outcome,[3],inactive
CCC12COCN1COC2,outcome,[3],inactive
same,outcome,[4],inactive
same,outcome,[5],inactive
Nc1ccc(N=Nc2ccccc2)cc1,outcome,[6],inactive
same,AC50,[2],11 µM (active)
same,outcome,[7],inactive
same,outcome,[8],inactive
same,AC50,[4],80.4 µM (active)
same,outcome,[5],inactive
same,AC50,[9],29 µM (active)
O=C(N[C@H](c1ccccc1)[C@@H]1CN2CCC1CC2)c1c(Cl)ccc(C(F)(F)F)c1Cl,outcome,[6],inactive
same,outcome,[2],inactive
same,outcome,[10],inactive
same,AC50,[11],3.07 µM (active)
same,AC50,[12],3.16 µM (active)
COP(=S)(OC)SCN1C(=O)c2ccccc2C1=O,AC50,[2],11.3 µM (active)
same,outcome,[12],inactive
Cc1ccc(N)c(N)c1,outcome,[13],inactive
CC(C)(C)C(O)(CCc1ccc(Cl)cc1)Cn1cncn1 (stereo not given),outcome,[6],inactive
same,AC50,[2],6.45 µM (active)
same,AC50,[11],16 µM (active)
same,AC50,[14],14.9 µM (active)
CCOC(=O)[C@]1(c2ccccc2)Oc2ccccc2[C@@H]1N,AC50,[6],1.44 µM (active)
same,AC50,[11],7.25 µM (active)
same,AC50,[1],25 µM (active)
same,AC50,[12],4.92 µM (active)
same,outcome,[7],inactive
CC(C)COC(=O)c1ccccc1C(=O)OCC(C)C,outcome,[2],inactive
same,outcome,[8],inactive
same,AC50,[4],46.5 µM (active)
same,AC50,[5],31.4 µM (active)
same,AC50,[9],17.2 µM (active)
[Cl-].[Cl-].[Hg+2],AC50,[12],8.27 µM (active)
same,outcome,[8],inactive
same,outcome,[14],inactive
same,outcome,[15],inactive
same,outcome,[4],inactive
same,outcome,[16],inactive
same,outcome,[5],inactive
CN(C)[C@@H]1C(=O)C(C(N)=O)=C(O)[C@@]2(O)C(=O)C3=C(O)c4c(O)cccc4[C@@](C)(O)[C@H]3C[C@@H]12,outcome,[7],inactive
same,AC50,[14],37.4 µM (active)
CCCCCCCCn1sccc1=O,AC50,[11],34.2 µM (active)
same,AC50,[12],26 µM (active)
same,outcome,[8],inactive
same,AC50,[14],9.46 µM (active)
same,outcome,[15],inactive
same,outcome,[4],inactive
same,outcome,[5],inactive
same,outcome,[9],inactive
CCCCCCCCCCCCCN1CC(C)OC(C)C1 (stereo not given),outcome,[3],inactive
same,outcome,[4],inactive
same,outcome,[5],inactive
same,outcome,[9],inactive
CCOc1cccc(C2(N3CCN(c4ccccc4)CC3)CCC(C)CC2)c1 (stereo not given),outcome,[17],inactive
same,outcome,[4],inactive
same,outcome,[5],inactive
O=C(Oc1ccc(Br)cc1)N1CCN2CCC1CC2,outcome,[10],inactive
same,AC50,[3],25 µM (active)
same,outcome,[4],inactive
same,outcome,[5],inactive
Nc1ccc(Cl)cc1N,outcome,[18],inactive
same,AC50,[14],25 µM (active)
same,outcome,[19],inactive
C1=Cc2cccc3cccc1c23,outcome,[17],inactive
Cc1cc(N=Nc2ccccc2C)ccc1N,AC50,[2],14 µM (active)
same,AC50,[19],36 µM (active)
CN(C)C(=O)Nc1ccc(Cl)cc1,outcome,[3],inactive
C=CCc1ccc2c(c1)OCO2,outcome,[3],inactive
CC(C)(O)c1cnn2c(-c3ccc(F)c(-c4c(F)cccc4C#N)c3)cnc2n1,outcome,[3],inactive
same,outcome,[13],inactive
same,AC50,[19],31.7 µM (active)
O=C(Nc1ccccc1)c1ccccc1I,AC50,[2],1.61 µM (active)
same,outcome,[15],inactive
same,outcome,[4],inactive
same,outcome,[5],inactive
same,outcome,[19],inactive
CN(C)c1ccc(C(=O)c2ccc(N(C)C)cc2)cc1,outcome,[2],inactive
